Experimental data published in ChEMBL document CHEMBL1961873, “Compounds: GSK PKIS; Assays: Nanosyn kinase panel” (2012).

How the values were obtained:
[1] = target: Protein kinase C gamma type (Homo sapiens) (UniProt P05129); conditions: at 1 µM;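 note: each value is an averaged percent inhibition of the enzyme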
[2] = target: T1, Protein kinase C iota type (Homo sapiens) (UniProt P41743); conditions: at 0.1 µM
T1 sequence (whole entry): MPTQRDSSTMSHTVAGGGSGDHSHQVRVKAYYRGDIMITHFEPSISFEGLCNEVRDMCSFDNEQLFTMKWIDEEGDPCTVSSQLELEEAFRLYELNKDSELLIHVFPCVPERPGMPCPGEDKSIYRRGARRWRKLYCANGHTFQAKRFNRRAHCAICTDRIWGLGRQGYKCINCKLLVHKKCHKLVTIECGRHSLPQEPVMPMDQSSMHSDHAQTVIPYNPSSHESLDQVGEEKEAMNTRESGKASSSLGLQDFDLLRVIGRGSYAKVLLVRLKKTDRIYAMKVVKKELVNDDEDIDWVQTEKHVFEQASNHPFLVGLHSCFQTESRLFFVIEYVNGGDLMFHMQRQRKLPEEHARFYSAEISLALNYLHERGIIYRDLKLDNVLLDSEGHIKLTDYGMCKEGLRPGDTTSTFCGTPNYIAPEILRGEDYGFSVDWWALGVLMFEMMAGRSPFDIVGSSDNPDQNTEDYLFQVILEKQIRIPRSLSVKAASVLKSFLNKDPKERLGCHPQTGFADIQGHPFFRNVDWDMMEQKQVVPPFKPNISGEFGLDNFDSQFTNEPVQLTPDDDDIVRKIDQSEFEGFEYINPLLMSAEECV

[3] = target: T1, Protein kinase C iota type (Homo sapiens); conditions: at 1 µM
[4] = target: Protein kinase C theta type (Homo sapiens) (UniProt Q04759); conditions: at 0.1 µM
[5] = target: Protein kinase C theta type (Homo sapiens) (UniProt Q04759); conditions: at 1 µM
[6] = target: Protein kinase C beta type (Homo sapiens) (UniProt P05771); conditions: at 0.1 µM
[7] = target: Protein kinase C beta type (Homo sapiens) (UniProt P05771); conditions: at 1 µM
[8] = target: T2, Serine/threonine-protein kinase D1 (Homo sapiens) (UniProt Q15139); conditions: at 0.1 µM
T2 sequence (whole entry): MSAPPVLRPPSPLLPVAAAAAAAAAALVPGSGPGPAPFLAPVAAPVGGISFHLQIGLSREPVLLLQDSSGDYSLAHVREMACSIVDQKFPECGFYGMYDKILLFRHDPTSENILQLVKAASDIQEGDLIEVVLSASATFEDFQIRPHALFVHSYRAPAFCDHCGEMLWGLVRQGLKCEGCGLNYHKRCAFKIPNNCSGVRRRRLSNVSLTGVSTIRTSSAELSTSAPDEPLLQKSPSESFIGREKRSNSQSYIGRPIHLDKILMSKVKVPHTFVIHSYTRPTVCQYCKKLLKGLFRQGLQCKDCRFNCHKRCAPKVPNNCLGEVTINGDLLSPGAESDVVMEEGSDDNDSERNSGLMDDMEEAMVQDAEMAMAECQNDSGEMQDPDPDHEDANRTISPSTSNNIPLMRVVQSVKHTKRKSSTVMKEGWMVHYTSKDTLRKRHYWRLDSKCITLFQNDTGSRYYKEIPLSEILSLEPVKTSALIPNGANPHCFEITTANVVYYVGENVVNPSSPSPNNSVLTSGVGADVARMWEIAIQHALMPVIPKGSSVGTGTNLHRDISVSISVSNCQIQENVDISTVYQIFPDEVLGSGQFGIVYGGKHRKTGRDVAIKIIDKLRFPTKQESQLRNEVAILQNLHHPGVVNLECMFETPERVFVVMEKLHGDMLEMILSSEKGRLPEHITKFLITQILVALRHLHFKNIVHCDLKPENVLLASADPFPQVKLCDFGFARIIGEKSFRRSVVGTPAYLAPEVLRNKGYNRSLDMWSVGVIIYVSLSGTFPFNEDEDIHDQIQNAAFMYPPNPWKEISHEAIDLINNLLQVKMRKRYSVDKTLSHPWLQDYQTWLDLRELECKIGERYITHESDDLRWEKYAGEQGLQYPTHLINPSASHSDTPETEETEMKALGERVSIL

[9] = target: T2, Serine/threonine-protein kinase D1 (Homo sapiens); conditions: at 1 µM
[10] = target: T3, Serine/threonine-protein kinase D2 (Homo sapiens) (UniProt Q9BZL6); conditions: at 0.1 µM
T3 sequence (whole entry): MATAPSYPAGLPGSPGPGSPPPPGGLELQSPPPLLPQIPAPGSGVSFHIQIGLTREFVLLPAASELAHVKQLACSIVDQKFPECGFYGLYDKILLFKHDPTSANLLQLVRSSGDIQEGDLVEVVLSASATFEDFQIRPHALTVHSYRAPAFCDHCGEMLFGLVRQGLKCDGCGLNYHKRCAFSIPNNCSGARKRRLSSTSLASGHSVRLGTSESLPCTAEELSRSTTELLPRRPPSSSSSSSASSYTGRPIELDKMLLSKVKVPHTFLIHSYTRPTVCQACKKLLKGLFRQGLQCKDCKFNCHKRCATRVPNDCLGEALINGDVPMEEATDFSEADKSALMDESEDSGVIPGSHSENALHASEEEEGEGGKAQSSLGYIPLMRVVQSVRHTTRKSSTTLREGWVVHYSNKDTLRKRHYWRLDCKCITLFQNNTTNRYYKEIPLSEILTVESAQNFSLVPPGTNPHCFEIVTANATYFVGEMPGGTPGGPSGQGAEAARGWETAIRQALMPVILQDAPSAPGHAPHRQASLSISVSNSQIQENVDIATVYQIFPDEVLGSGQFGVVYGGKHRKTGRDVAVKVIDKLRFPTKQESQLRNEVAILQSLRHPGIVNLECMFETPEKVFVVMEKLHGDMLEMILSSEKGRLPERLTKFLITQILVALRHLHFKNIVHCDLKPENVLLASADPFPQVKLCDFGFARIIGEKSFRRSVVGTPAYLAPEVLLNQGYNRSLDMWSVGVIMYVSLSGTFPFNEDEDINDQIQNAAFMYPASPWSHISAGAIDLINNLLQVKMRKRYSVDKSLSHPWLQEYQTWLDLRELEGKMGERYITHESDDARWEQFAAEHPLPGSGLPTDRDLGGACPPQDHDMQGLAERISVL

[11] = target: T3, Serine/threonine-protein kinase D2 (Homo sapiens); conditions: at 1 µM
[12] = target: T4, Serine/threonine-protein kinase D3 (Homo sapiens) (UniProt O94806); conditions: at 0.1 µM
T4 sequence (whole entry): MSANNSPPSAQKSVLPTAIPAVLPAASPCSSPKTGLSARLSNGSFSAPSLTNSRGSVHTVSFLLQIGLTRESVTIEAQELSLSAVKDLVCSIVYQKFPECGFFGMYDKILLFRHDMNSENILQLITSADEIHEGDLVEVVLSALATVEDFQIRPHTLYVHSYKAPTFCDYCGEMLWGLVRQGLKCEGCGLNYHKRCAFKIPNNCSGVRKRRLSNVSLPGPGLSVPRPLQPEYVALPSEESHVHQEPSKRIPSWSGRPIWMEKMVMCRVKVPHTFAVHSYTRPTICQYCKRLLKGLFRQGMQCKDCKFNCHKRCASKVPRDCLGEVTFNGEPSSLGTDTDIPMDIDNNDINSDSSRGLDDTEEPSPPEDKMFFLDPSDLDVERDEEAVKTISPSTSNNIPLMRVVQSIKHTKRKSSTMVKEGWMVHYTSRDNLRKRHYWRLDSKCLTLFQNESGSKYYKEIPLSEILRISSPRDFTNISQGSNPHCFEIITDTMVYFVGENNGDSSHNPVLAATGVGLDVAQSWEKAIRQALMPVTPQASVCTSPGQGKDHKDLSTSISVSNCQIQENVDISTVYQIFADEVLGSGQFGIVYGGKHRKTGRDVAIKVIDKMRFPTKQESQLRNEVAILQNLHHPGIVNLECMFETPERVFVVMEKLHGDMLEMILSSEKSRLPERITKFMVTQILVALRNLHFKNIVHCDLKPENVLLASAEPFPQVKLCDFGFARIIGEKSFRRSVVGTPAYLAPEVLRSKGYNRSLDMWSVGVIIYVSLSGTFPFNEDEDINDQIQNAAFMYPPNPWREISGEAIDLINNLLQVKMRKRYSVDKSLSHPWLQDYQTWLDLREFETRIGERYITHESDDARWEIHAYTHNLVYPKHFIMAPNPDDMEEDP

[13] = target: T4, Serine/threonine-protein kinase D3 (Homo sapiens); conditions: at 1 µM
[14] = target: T5, cGMP-dependent protein kinase 1 (Homo sapiens) (UniProt Q13976); conditions: at 0.1 µM
T5 sequence (whole entry): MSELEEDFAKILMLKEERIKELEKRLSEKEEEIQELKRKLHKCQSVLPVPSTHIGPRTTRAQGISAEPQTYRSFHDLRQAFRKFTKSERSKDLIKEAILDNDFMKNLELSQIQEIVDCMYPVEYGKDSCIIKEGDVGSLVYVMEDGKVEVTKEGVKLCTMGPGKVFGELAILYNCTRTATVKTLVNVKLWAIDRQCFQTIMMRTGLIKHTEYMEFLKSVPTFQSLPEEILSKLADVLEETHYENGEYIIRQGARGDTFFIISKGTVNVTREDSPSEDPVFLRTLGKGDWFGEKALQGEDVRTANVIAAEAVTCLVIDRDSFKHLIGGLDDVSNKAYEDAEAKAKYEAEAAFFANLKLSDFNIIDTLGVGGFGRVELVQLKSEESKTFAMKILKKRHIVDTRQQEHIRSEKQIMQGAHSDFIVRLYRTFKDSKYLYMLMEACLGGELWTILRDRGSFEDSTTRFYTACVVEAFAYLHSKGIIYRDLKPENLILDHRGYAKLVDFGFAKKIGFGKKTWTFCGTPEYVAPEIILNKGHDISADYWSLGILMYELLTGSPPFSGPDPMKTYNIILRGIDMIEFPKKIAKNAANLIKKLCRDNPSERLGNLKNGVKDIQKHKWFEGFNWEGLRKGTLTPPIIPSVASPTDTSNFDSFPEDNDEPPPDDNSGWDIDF

[15] = target: T5, cGMP-dependent protein kinase 1 (Homo sapiens); conditions: at 1 µM
[16] = target: T6, cGMP-dependent protein kinase 2 (Homo sapiens) (UniProt Q13237); conditions: at 0.1 µM
T6 sequence (whole entry): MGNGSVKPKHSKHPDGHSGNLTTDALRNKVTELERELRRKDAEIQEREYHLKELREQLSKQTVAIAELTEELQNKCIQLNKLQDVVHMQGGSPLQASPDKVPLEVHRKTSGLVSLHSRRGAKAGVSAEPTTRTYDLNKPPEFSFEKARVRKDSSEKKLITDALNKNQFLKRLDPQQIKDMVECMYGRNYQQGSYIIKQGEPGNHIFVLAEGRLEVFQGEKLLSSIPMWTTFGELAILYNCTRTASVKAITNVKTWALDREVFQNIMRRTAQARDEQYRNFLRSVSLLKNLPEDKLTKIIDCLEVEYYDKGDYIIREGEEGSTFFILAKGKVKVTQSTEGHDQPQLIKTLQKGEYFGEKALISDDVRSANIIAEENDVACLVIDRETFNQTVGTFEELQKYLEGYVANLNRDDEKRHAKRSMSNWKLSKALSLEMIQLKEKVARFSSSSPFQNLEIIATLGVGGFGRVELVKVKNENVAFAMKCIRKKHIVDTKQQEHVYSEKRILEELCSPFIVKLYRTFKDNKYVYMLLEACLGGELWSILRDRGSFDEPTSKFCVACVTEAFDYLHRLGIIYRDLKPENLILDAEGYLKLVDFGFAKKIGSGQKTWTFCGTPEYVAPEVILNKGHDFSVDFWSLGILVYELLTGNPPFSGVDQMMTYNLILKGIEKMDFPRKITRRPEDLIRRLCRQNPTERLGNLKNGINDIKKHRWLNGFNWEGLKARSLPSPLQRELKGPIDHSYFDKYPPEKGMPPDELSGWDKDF

[17] = target: T6, cGMP-dependent protein kinase 2 (Homo sapiens); conditions: at 1 µM
[18] = target: T7, cAMP-dependent protein kinase catalytic subunit PRKX (Homo sapiens) (UniProt P51817); conditions: at 0.1 µM
T7 sequence (whole entry): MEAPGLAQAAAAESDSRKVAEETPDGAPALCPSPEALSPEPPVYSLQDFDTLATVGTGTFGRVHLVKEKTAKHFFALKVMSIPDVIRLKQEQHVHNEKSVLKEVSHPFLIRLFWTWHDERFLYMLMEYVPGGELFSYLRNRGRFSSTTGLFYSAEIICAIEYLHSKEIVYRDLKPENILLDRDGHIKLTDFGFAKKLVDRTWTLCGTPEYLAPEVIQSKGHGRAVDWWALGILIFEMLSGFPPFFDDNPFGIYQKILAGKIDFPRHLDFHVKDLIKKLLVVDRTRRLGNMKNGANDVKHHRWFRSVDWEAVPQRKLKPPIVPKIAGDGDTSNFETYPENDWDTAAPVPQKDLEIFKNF

[19] = target: T7, cAMP-dependent protein kinase catalytic subunit PRKX (Homo sapiens); conditions: at 1 µM
[20] = target: Rho-associated protein kinase 1 (Homo sapiens) (UniProt Q13464); conditions: at 0.1 µM;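 note: values are mean percent inhibition of ROCK1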
Rho-associated protein kinase 1 (Homo sapiens), sequence (Q13464 2-1354 limits assumed): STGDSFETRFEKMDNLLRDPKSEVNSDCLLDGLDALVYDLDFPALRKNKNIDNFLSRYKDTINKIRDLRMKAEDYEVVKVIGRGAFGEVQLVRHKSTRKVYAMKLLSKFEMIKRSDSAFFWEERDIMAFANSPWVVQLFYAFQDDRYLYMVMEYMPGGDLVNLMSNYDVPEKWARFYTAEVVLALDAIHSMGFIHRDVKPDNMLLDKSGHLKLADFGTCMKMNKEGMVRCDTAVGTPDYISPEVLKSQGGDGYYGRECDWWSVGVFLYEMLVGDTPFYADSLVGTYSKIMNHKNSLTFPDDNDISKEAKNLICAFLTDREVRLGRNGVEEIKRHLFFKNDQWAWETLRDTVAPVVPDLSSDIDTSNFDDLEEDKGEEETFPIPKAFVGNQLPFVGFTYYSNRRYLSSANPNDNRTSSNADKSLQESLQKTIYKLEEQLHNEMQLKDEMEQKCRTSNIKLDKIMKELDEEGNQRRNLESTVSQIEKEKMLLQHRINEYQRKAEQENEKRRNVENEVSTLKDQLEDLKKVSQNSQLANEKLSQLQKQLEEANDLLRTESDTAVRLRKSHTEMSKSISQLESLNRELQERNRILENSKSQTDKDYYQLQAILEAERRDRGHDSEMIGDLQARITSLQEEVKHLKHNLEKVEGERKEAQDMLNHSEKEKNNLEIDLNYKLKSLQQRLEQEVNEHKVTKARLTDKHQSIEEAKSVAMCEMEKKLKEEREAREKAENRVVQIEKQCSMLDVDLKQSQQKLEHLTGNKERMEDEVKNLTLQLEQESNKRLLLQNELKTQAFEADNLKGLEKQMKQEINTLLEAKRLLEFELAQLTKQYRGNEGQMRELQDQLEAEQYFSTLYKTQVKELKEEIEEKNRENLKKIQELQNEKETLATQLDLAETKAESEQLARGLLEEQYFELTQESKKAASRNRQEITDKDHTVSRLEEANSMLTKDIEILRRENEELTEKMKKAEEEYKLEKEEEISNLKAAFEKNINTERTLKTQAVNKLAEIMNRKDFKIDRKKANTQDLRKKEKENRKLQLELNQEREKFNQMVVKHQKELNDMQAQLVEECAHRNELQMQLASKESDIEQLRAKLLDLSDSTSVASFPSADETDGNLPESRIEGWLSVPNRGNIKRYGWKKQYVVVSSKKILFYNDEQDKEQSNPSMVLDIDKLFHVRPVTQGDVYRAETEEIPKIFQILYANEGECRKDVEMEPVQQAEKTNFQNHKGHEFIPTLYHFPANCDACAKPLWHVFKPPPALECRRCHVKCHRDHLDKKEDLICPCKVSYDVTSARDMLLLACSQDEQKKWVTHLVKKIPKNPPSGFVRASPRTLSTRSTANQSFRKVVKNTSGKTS

Protein kinase C beta type (Homo sapiens), sequence (P05771 2-671 limits assumed): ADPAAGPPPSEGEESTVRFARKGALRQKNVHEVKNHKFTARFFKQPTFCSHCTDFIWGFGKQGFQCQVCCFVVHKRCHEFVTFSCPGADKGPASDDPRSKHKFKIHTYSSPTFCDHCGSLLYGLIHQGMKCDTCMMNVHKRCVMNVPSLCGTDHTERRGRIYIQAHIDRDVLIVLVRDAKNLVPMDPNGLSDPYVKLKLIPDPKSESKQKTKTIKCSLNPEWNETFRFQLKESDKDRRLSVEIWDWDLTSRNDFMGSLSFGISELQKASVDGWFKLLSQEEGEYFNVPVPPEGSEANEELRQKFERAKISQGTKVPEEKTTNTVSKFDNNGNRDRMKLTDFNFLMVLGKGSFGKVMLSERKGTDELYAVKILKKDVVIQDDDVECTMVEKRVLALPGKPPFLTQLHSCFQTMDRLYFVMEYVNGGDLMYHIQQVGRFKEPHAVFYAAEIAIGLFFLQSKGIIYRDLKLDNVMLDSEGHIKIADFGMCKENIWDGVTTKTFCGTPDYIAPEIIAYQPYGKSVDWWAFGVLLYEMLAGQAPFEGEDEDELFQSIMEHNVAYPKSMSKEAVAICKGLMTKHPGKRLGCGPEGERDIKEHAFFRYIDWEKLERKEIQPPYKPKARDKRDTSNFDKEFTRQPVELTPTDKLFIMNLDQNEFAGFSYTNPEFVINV
Protein kinase C theta type (Homo sapiens), sequence (Q04759 whole entry, looked up): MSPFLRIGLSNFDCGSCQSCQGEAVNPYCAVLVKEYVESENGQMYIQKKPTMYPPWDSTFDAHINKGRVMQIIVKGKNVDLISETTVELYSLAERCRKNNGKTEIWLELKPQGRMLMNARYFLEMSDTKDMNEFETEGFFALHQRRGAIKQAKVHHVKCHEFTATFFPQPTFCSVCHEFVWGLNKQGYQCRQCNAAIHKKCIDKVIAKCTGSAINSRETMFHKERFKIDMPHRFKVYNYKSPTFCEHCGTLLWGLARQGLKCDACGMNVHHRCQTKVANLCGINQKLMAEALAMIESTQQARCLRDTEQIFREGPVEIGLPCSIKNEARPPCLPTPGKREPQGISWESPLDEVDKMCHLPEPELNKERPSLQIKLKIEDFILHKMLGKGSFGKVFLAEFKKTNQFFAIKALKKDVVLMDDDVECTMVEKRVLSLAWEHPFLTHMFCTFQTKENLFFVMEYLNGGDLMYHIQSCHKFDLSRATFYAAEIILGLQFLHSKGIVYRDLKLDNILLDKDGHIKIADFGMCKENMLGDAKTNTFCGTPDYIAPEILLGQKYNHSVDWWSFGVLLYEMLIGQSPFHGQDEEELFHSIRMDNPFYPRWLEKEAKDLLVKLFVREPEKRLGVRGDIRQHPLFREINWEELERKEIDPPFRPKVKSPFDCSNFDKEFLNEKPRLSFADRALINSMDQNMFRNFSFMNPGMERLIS

Row | SMILES | inhibition [1] [%] | inhibition [2] [%] | inhibition [3] [%] | inhibition [4] [%] | inhibition [5] [%] | inhibition [6] [%] | inhibition [7] [%] | inhibition [8] [%] | inhibition [9] [%] | inhibition [10] [%] | inhibition [11] [%] | inhibition [12] [%] | inhibition [13] [%] | inhibition [14] [%] | inhibition [15] [%] | inhibition [16] [%] | inhibition [17] [%] | inhibition [18] [%] | inhibition [19] [%] | inhibition [20] [%]
1 | CC(C)c1ccc(-c2cc(-c3c[nH]nc3-c3ccccn3)ccn2)cc1 | 1.42 | -0.37 | 1.12 | 0.13 | -0.28 | 0.43 | 1.4 | 1.12 | 8.61 | 1.16 | 10.9 | 1.32 | 5.01 | 2.03 | 2.34 | -0.11 | 2.04 | -0.13 | -0.45 | 0.38
2 | CCN1CCC(C(=O)Nc2n[nH]c3nnc(-c4cccc(F)c4F)cc23)CC1 | -0.22 | -0.71 | -1.05 | 0.26 | -1.11 | 0.39 | 0.87 | -0.1 | -0.6 | 0.26 | 0.06 | -0.39 | -0.3 | 0.16 | 0.21 | -1.12 | 0.85 | 0.8 | 0.57 | -0.76
